High-throughput results as filed in PubChem BioAssay.
TGFb SMAD3 inh = blocks TGF-b signaling. Potency, µM (top dose mostly 46.1 µM), for the others: top-dose activity, negative = inhibition, actives largely listed as inhibitors. 410,000 tested, 1.2% active. HepG2 CAGA-GFP TGF-b/SMAD3 reporter, GFP fluorescence, 18 h; TGF-beta stimulated, 500 pg/mL final; note: potency is the fitted concentration of half-maximal effect; % is set by controls: 0 for no effect and ±100 for the full control effect; nearly all actives have a fitted effect of over 65% in size
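Inhibition of TGF-beta-driven CAGA-GFP reporter expression in HEPG2 cells is measured by cellular GFP fluorescence after 18 h stimulation with 500 pg/mL recombinant TGF-beta in 1% FBS medium at 37 degrees C.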
ATXN2 expr inh = reduces ATXN2 reporter expression in HEK-293 cells; HEK-293 ATXN2-luciferase reporter, luminescence, 24 h; AID 1745845; Potency, µM (highest dose often 57 µM), for inactives: at the top dose activity change, negative = inhibition, usual class: inhibitors; 360,000 tested, 0.72% active; note: potency is the fitted concentration of half-maximal effect; % is set by controls: 0 for no effect and ±100 for the full control effect; nearly all actives have a fitted effect of over 55% in size
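ATXN2-luciferase reporter cells (luciferase flanked by upstream and downstream ATXN2 gene portions) were treated 24 h at 37 °C with compounds at up to 57 uM. SteadyGlo luminescence gave expression; GF-AFC fluorescence gave viability.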
HepG2 viability = kills HepG2 cells in TGF-b inhibitor counter-screen. 410,000 tested, 0.76% active. Potency, µM (series often up to 46.1 µM), inactives show at the highest dose activity change, negative = cytotoxicity, actives largely listed as cytotoxic. HepG2 CAGA-GFP viability, ATP luminescence, 18 h; note: potency is the fitted concentration of half-maximal effect
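CellTiter-Glo luminescence gave cytotoxicity after 18 hours at 37 degrees C. The cells were HepG2 CAGA-GFP in 1% FBS DMEM, stimulated with 500 pg/mL TGF-beta after compound addition. %Activity was normalised to no-cell wells (complete cell-killing) and DMSO (no toxicity), and curves were fitted and classified.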
ATXN viability = reduces viability in counter-screen for ATXN expression inhibitors; 400,000 tested, 0.49% active; S2 cells (HEK-293 line with an ATXN2-luciferase reporter) viability, CellTiter-Fluor protease fluorescence, 24 h; AID 651635; Potency, µM (series often up to 56.7 µM), hits mostly cytotoxic; note: potency is the fitted concentration of half-maximal effect; nearly all actives have a fitted effect of over 40% in size
IL1B secr inh = inflammasome signaling inhibition, IL-1 beta readout; THP-1 LPS/ATP IL-1B secretion, AlphaLISA, 16 h; active compounds read low; activity change, % at 57.5 µM; 360,000 tested, 4.7% active; AID 743279; in the data active = activity change below about -50%; inconclusive = mostly about -30% to -49%; note: % is set by controls: 0 for no effect and ±100 for the full control effect
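Secreted IL-1B measured by AlphaLISA bead assay after 16 h compound exposure of THP-1 cells; compounds (final up to 57.5 uM) added 1 h before LPS (250 ng/mL) and ATP (1.25 mM) stimulation; lower signal means less secretion.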
* hit, by the source's call; i = inactive; ? = inconclusive; · = no result shown; ! = not active in a repeat. Shown are actives, neighbours in structure and some others; about 5.7% of the full set was active somewhere. Unless noted, calls come from the whole dose curve; as a rule, active = well fitted curve in the direction sought with a large enough effect; inconclusive = small, poorly fitted or top-dose-only effect, or another doubt; inactive = no such curve, though single readings can be large; an effect the other way counts as inactive or inconclusive.

SMILES	TGFb SMAD3 inh	ATXN2 expr inh	HepG2 viability	ATXN viability	IL1B secr inh
COC(=O)c1cc(-c2ccccc2)sc1NC(=O)CN1C(=O)c2ccccc2C1=O	0%	-8%	-13%	i	-62*
COc1ccc(-c2nnc(C3CCN(C(=O)c4ccccc4F)CC3)o2)cc1	?	3.2µM*	-28%	3.2µM*	·
Cc1ccc2nc(N/N=C\c3ccc([N+](=O)[O-])o3)nc(-c3ccccc3)c2c1	-5%	?	-5%	11µM*	-59*
O=C(Nc1ccccc1C(=O)N1CCCCC1)c1nsc2ccccc12	?	·	-26%	·	·
CCOc1ccc(C(=O)NCCc2sc(-c3ccc(OC)c(OC)c3)nc2C)cc1	0%	0%	-1%	i	·
c1ccc2c(c1)CCCN2	?	·	-3%	·	·
CCc1ccccc1Nc1nn2c(=O)c3ccc(C(=O)NCCCOC(C)C)cc3nc2s1	0%	·	-4%	·	·
COc1ccc(C(=O)Nc2ccc(OCC(F)(F)C(F)F)c(C(F)(F)F)c2)cc1OC	?	-31%	3%	i	-23
c1ccc(CN2CCC(CNc3ncnc4ccccc34)C2)cc1 (stereo not drawn)	-2%	-30%	-5%	i	-11
O=C(/C=C/c1ccccc1[N+](=O)[O-])N1CCc2ccccc2C1	-5%	31%	-11%	?	-53*
CCOc1c(Br)cc(/C=N\NC(=O)c2ccccc2)cc1OC	-4%	·	17%	i	-89*
COc1cc(NC(=O)C2=C(C)OCCS2)c(Cl)cc1C(=O)NCCN(C)C	-1%	-16%	4%	?	-83*
Cc1ccc(SCC(=O)OCC(=O)N(CCC#N)c2ccccc2)cc1C	-2%	4%	1%	i	12
COc1cccc(NC(=O)C(C)n2c(=O)cc(C(F)(F)F)c3c(C)nn(C)c32)c1 (stereo not drawn)	-2%	7%	-1%	i	·
CCOc1ccn(-c2ccc(F)cc2)c(=O)c1C(=O)Nc1ccc(Oc2ccnc(N)c2Cl)c(F)c1	·	-22%	·	·	·
Cc1cc(C)c(C)c(OCCOCCNCc2ccccc2)c1	?	-24%	-51%	i	?
CCc1ccc(S(=O)(=O)/N=C2\C=C(Nc3cccc(C(=O)O)c3)C(=O)c3ccccc32)cc1	?	32µM*	-89%	25µM*	-101*
CCOc1cc(CNCc2ccccc2)ccc1OCc1ccc(Cl)cc1	?	?	-97%	?	-94*
CN(C)S(=O)(=O)c1cccc(N=C2SCCN2Cc2ccccc2)c1	10%	-18%	2%	i	-9
COc1ccc(Cl)cc1Cn1c(C)c(C(=O)NCc2cccc(C(F)(F)F)c2)sc1=O	?	-11%	0%	i	-59*
CCOC(=O)c1ccc(NC(=S)N(CCCN2CCCC2)Cc2cccs2)cc1	?	-11%	-2%	i	12
Cn1cc(C(=O)O)c(=O)c2cc(S(=O)(=O)N3CCCCC3)ccc21	1%	·	-77%	·	·
COc1ccc(C(=O)NCC(C)(C)SCc2c(C)cc(C)cc2C)cc1	?	-12%	-37%	i	-72*
COc1ccc2c(c1)C(SCC(=O)NCCc1ccc(Cl)cc1)CC(C)(C)O2 (stereo not drawn)	?	28µM*	-30%	?	-13
O=C(C[C@@H]1C/C=C/CC[C@H](Cc2ccc(F)cc2)C(=O)OC[C@@H](Cc2ccccc2)NC1=O)N[C@H](CO)Cc1ccccc1	?	11µM*	-104%	13µM*	4
SMILES	TGFb SMAD3 inh	ATXN2 expr inh	HepG2 viability	ATXN viability	IL1B secr inh
CCc1nc2ccc(C(=O)Nc3ccc4c(c3)OCC(=O)N4)cn2c1N(CC)Cc1cccc(Br)c1	?	?	-19%	40µM*	0
CCn1c(SCC(=O)Nc2nc3ccc(C)cc3s2)nc2c(c1=O)SC(C)C2 (stereo not drawn)	?	?	8%	?	-83*
COC(=O)/C=C/c1ccc2c(c1)S(=O)(=O)N(C1CCCC1)[C@H]2CC(=O)OC	?	·	-36%	·	·
C#CCN1C=CC(=O)[C@@H](OC(=O)Nc2ccc(Br)cc2)[C@H]1c1ccccc1Br	13µM*	?	-33%	?	-25
Cc1cccc2c1NC(=O)/C2=C\C(=O)c1cccs1	10µM*	?	-16%	i	-122*
CSc1cccc(N2C(=O)N(CC(=O)NCc3ccccc3Cl)c3ccccc3S2(=O)=O)c1	-22%	-11%	-38%	i	·
COc1ccc(N2C(=O)[C@@H]3C[C@H]2CN3Cc2ccc3nccnc3c2)cc1Cl	·	·	·	i	·
C=CC[C@@H](CC(=O)N[C@@H](CO)Cc1ccccc1)C(=O)N[C@@H](COC(=O)[C@@H](CC=C)Cc1ccc(F)cc1)Cc1c[nH]c2ccccc12	-29%	-34%	-28%	?	-51*
COC(=O)c1sc(NC(=O)c2cc3c(s2)CCCC3)nc1C	2%	2%	-17%	i	-52*
COc1ccc(CNC(=O)Nc2ccc3c(c2)N(C)C(=O)c2ccccc2S3)cc1	-22%	·	-32%	·	·
Cc1ccc(CCNC(=O)c2ccc(CSCc3ccccc3Cl)o2)cc1	-61%	·	-40%	·	·
Cc1ccc(CNC(=O)c2cn(C)c3ccc(S(=O)(=O)N(C)C4CCCCC4)cc3c2=O)cc1	3%	5%	6%	i	·
N#Cc1ccc(-c2cn(-c3ccccc3)c3[n+]2CCCS3)cc1	-6%	1%	-191%	i	13
Cc1cccc(CCNC(=O)c2cc3c(s2)-c2c(C)cccc2OC3)c1	1%	1%	-1%	i	·
O=C(NC(=S)NCc1ccc(Cl)cc1)c1ccco1	-6%	-6%	-10%	i	-101*
CCOC(=O)COc1ccccc1/C=C\[N+](=O)[O-]	5.6µM*	?	8.9µM*	·	-100*
O=C(Nc1nccs1)[C@@H]1CC=C[C@@H]2CCN(Cc3ccc(Cl)c(Cl)c3)C(=O)[C@@H]21	-23%	·	-22%	·	·
O=C(CC(Sc1ccc(Br)cc1)C(=O)O)c1ccc(F)cc1 (stereo not drawn)	-26%	·	-18%	?	-92*
O=C(COC(=O)c1cnccn1)c1ccc(Cl)c([N+](=O)[O-])c1	-9%	-26%	-29%	i	-60*
O=C(NCc1ccco1)Nc1ccc(Br)cc1	1%	29%	-15%	i	-10
COc1ccc(-c2csc(Nc3ccc(S(=O)(=O)Nc4cc(OC)nc(OC)n4)cc3)n2)cc1	?	-10%	-11%	i	-75*
Cc1ccc(NC(=O)CSCC(=O)Nc2ccccc2N2CCCCC2)cc1	?	-5%	-1%	i	-63*
O=C1C=CC(=O)N1Cc1ccncc1	-1%	-9%	5%	?	-14
COc1cccc(CNC(=O)c2c(OC)cc(=O)n3c2CCN(C(=O)c2csc(C)n2)CC3)c1	·	·	·	i	·
